USP30 inh = inhibitors of human USP30 deubiquitinase | actives 5.3% (n = 47,000) | inhibition, % at 25 µM | Q70CQ3 | purified USP30, Ub-rhodamine cleavage fluorescence | AID 1645860
USP8 inh = inhibitors of human USP8 deubiquitinase | P40818 | purified USP8, Ub-rhodamine cleavage fluorescence, 30 min | inhibition, % at 20 µM | actives 4.2% (n = 47,000) | AID 1645853
USP17 inh = human USP17-like deubiquitinase inhibition; A8MUK1; purified USP17, Ub-rhodamine cleavage fluorescence, 3 h; actives 6.5% (n = 47,000); inhibition, % at 50 µM; AID 1645855
USP28 block = blocks human USP28 ubiquitin-rhodamine cleavage | AID 1645857 | Q96RU2 | actives 3% (n = 47,000) | inhibition, % at 25 µM | purified USP28, Ub-rhodamine cleavage fluorescence, 30 min
Target sequence (Q96RU2 whole entry, looked up): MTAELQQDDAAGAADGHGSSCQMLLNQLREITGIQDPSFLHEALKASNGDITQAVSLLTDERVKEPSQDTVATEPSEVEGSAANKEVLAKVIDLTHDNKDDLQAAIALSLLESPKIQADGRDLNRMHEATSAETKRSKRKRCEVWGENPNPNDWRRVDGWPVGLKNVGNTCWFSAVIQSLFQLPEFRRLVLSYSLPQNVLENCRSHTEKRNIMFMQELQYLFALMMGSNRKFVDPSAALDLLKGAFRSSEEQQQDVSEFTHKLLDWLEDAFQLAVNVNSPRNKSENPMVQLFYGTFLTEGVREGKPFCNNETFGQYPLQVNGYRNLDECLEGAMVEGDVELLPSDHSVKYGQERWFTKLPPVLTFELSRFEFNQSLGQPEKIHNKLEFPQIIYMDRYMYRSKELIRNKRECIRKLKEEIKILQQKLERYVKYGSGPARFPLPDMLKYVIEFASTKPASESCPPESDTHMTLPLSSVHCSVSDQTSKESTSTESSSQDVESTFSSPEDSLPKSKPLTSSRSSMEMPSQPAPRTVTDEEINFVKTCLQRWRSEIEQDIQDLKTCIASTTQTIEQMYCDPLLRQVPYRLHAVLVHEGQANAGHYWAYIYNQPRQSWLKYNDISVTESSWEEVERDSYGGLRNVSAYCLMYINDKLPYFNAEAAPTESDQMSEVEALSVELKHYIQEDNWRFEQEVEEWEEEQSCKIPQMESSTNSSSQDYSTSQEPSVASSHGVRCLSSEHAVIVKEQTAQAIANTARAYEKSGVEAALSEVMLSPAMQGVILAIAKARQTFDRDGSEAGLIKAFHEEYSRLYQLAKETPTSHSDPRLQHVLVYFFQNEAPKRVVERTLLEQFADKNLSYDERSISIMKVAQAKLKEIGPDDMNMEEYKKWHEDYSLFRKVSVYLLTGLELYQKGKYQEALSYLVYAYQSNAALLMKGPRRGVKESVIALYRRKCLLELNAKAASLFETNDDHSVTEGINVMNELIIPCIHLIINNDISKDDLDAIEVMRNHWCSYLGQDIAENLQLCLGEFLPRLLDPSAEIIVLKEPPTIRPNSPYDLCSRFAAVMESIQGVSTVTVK
The depositor's hits bear a star; i = inactive; . = no result shown. Compounds with a hit are over-represented: about 14% of the library has one in this group of screens. Rule as the data show it: active = inhibition above about 30%; inactive = the rest.

SMILES	USP30 inh	USP8 inh	USP17 inh	USP28 block
COc1ccc(NC(=O)CNC(=O)c2ccc3nc(-n4cccc4)sc3c2)cc1	-45	82*	31*	17
COc1ccc(OCc2nc(-c3cc(C)nc4ccccc34)no2)cc1	2	2	14	10
Cc1ccc2[nH]c3c(=O)n(CCN4CCNCC4)cnc3c2c1	21	6	0	6
COc1ccc(S(=O)(=O)N2CCOCC2)cc1NC(=O)COc1ccc(C)cc1	0	-9	-2	8
Cc1cc(C)c(NC(=O)CSc2nnc(Cc3cccc4ccccc34)n2C)c(C)c1	-1	-28	1	5
Cc1ccccc1OCC(=O)NCC(c1ccco1)N1CCCC1 (stereo not given)	-3	-3	-7	-3
COc1ccccc1S(=O)(=O)N1CC[C@@H]2CN(C)[C@@H]2C1	18	-1	56*	7
O=C(Cc1nnc(-c2ccccn2)o1)NCc1ccccc1Cl	-2	-3	-1	-5
Cc1cc2n(n1)CCCN2C(=O)CCC(=O)N1CCN(C2CCCCC2)CC1	18	8	9	4
CCOc1cccc(NC(=O)c2ccc(S(=O)(=O)N3CCc4ccccc4C3)cc2)c1	41*	28	53*	21
COc1cccc(Cn2c(C)c(CNCCc3ccc(Cl)cc3)c(C(=O)O)c2C)c1	17	-26	10	20
Cc1ccc2nc(NC(=O)CSc3nnc(-c4ccncc4)n3C3CC3)sc2c1	-25	-1	57*	-4
c1ccc2oc(-c3cn[nH]c3)nc2c1	31*	-154	13	12
CC(CCc1ccccc1)NC(=O)COc1ccccc1-c1nnc(-c2ccccc2)o1 (stereo not given)	41*	1	31*	6
CN1CCN(Cc2cccnc2)C(=O)C12CCN(Cc1ccc[nH]1)CC2	-14	40*	46*	55*
Fc1ccc(OCCn2c(COc3ccccc3)nc3ccccc32)cc1	16	5	23	27
CCC(=O)Nc1nc2cc(NS(=O)(=O)c3cccc(C)c3)ccc2s1	11	5	22	3
Cc1cc(O)cc(Oc2cc(C)cc(O)c2)c1	30*	-65	4	19
CCc1nc(CN2CCN(C3CCOCC3)CC(C(N)=O)C2)c(C)[nH]1 (stereo not given)	11	0	0	-1
COC1CCN([C@@H]2[C@@H](O)[C@H](Oc3cccnc3)C[C@H]2N)CC1	-101	-52	-20	-17
CC1=C[C@H]2N(c3ccc(C)cc31)[C@H](C(=O)c1cccs1)[C@@H](C(=O)c1ccc(F)cc1)[C@]21C(=O)Nc2ccccc21	-72	78*	59*	1
Cc1cccc(C(=O)NCc2noc(C3CCCC3)n2)c1C	-9	2	-3	-5
COc1ccc(C(NC(=O)c2nc3n(n2)-c2ccccc2S(=O)(=O)N3)C(C)C)cc1 (stereo not given)	14	9	33*	18
O=C(/C=C/c1cccc(F)c1)N1CCc2ccccc21	29	42*	20	8
Cc1cc2c(cc1CNC(=O)c1ccc3c(c1)OCCO3)OCCCO2	-12	-3	-11	-10
SMILES	USP30 inh	USP8 inh	USP17 inh	USP28 block
COc1ccc(CNC(=O)[C@H](C)N2C(=O)N3CCc4c([nH]c5ccc(OC)cc45)[C@@]3(C)C2=O)cc1	-42	17	50*	33*
CC(Oc1ccccc1Cl)C(=O)Nc1nonc1-c1ccccc1 (stereo not given)	27	33*	16	16
Cc1cccc(-n2ncc3c(N(CCO)CCO)ncnc32)c1	34*	28	24	10
Cn1nc(-c2nc(Cc3ccccc3)no2)c2c1CCN(C(=O)C1CCC1)C2	-8	-18	-16	10
O=C(NCCc1ccco1)c1ccc(N2CCOc3ccccc32)s1	47*	20	57*	22
CSc1cccc(NC(=O)c2cc(-c3cccnc3)n[nH]2)c1	65*	97*	79*	53*
COc1ccc(NC(=O)CSc2ccc(-c3cccnc3)nn2)cc1OC	-7	-17	-2	-16
COc1ccc(CCC(=O)Nc2cc(F)c3nc(N4CCOCC4)ccc3c2)cc1	12	47*	2	14
CCS(=O)(=O)c1ccccc1C(=O)Nc1ccc2sc(C)nc2c1	5	16	5	55*
O=C(C(Cc1c[nH]c2ccccc12)N1CCS(=O)(=O)CC1)N1CCN(c2ccccc2)CC1 (stereo not given)	-2	7	1	-4
CN1CCCC(OC(=O)c2cc(Cl)cc(Cl)c2)C1 (stereo not given)	33*	32*	.	23
CC1(C)Cc2nc3sc4c(=O)n(CC(=O)NCc5ccccc5)cnc4c3cc2CO1	-6	2	54*	-1
Cn1c2ccccc2c(=O)c2c(=O)n(Cc3ccco3)c(-c3ccccc3F)nc21	-29	90*	9	-11
O=C(NCc1ccc(F)cc1)N1CCC(Nc2cccnc2)C1 (stereo not given)	-344	35*	-30	-105
C[C@@H]1CC[C@H]2C(C)(C)[C@H](O)[C@@H](O)C[C@]2(C)[C@@]12Cc1c(O)cc3c(c1O2)CNC3=O	3	6	-5	17
COc1ccc2nc(C)cc(OCC(=O)Nc3cc(C)cc(C)c3)c2c1	20	-5	36*	-11
Cn1c(N2CCCCCC2)nc2c1c(=O)n(Cc1ccccc1Cl)c(=O)n2C	-5	-20	-9	-6
CN1CC(=O)N(C2CCCNC2)Cc2c(NC3CCCCCC3)ncnc21 (stereo not given)	-26	-104	-47	4
NC(=O)C1CCN(c2nc3ccc(-c4ccccc4)nc3s2)CC1	-35	-8	5	-31
COc1cccc(-c2cc(C(=O)Nc3cccc(C(C)=O)c3)[nH]n2)c1	-64	-13	2	-32
Cc1ccc(-c2nc3nc(C)cc(N4CCC(C)CC4)n3n2)cc1	.	1	56*	.
Cc1cccc(C(=O)NC(Cc2ccccc2)c2nc3ccccc3[nH]2)c1 (stereo not given)	13	0	22	-1
CCOC(=O)c1cc2c(ccn2-c2ccc(F)cc2)n1CC(=O)N(C)C1CCCCC1	15	12	12	13
CC(=O)CSc1nnc2n1CCCN2C(=O)Nc1cccc(C(F)(F)F)c1	-8	-47	-25	-8
CC(=O)Nc1ccc(-c2nc(Cn3nc(C)cc3C)c(C)o2)cc1	-22	-5	-16	-15
COc1ccc(NC(=O)COC(=O)Cn2cnc3ccccc32)cc1OC	-5	-40	-6	-10
CCOC(=O)c1noc2ncnc(Nc3ccc(N4CCC(C)CC4)cc3)c12	-2	50*	2	-3
COc1ccc(C(=O)Nc2cccc(C(=O)OCC(=O)c3ccc(Br)cc3)c2)cc1OC	8	3	34*	0
CCc1nc(N2CCCC2=O)sc1C(=O)Nc1cccc(C)c1	-6	1	.	49*
C[C@]12C(=O)N(c3ccc(C(=O)NCc4ccccc4)cc3)C(=O)N1CCc1c2[nH]c2ccccc12	6	12	4	5

Source: PubChem
